Sampled rows, rich in hits. Any-hit rate of the full collection: about 0.89%.
RPL19A TOR yeast = RPL19A-GFP expression modulators in yeast, primary screen, cell-based, S. cerevisiae, multiplex flow cytometry, MLPCN; S. cerevisiae RPL19A-GFP strain, 3 h; hits give low values; percent response vs DMSO, % at 10 µM; 330,000 compounds, 0.3% hits; AID 2025, 2009;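 active = percent response vs DMSO below 50%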;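 also: median channel GFP fluorescence of the barcoded RPL19A-GFP strain; ratio of sample median GFP to plate DMSO average so 100% = DMSO; lower means less RPL19A-GFP as with rapamycin TOR inhibition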
AGP1 TOR yeast = modulators of AGP1-GFP expression in yeast TOR pathway, primary screen, cell-based, multiplex flow cytometry, S. cerevisiae, MLPCN library. 320,000 compounds, 0.02% hits. GFP response vs DMSO, % at 10 µM. 3 h; GFP as percent of DMSO wells. AID 2066, 2009;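 active = GFP response relative to DMSO above a set limit, near screen average plus 3 SD, cut at about 150% in these data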;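 also: median GFP channel fluorescence of the gated AGP1 strain per well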
CIT2 TOR yeast = modulators of CIT2-GFP expression in yeast, primary screen, S. cerevisiae, GFP fusion, multiplex flow cytometry, MLPCN library; AID 2029, 2009; 320,000 compounds, 0.065% hits; GFP response vs DMSO, % at 10 µM; S. cerevisiae CIT2-GFP strain, 3 h; 100 means same as DMSO wells;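 active = GFP response relative to DMSO above a set limit, near the screen mean plus 3 SD, cut at about 150% in these data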;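 also: ratio of well median GFP fluorescence to mean of DMSO wells on the plate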
MEP2 TOR yeast = modulators of MEP2-GFP levels in yeast, primary screen, S. cerevisiae, multiplex flow cytometry, MLPCN library; S. cerevisiae MEP2-GFP strain, 3 h; 100% = DMSO control level; GFP response vs DMSO, % at 10 µM; 330,000 compounds, 0.51% hits; AID 2016, 2009;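 active = GFP response versus DMSO above a set limit, roughly screen mean plus 3 SD, cut at about 180% in these data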;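 also: median GFP fluorescence of the barcode-gated MEP2-GFP cells per well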
LAP4-GFP MLPCN = modulators of LAP4-GFP expression in yeast, primary screen, S. cerevisiae, multiplex flow cytometry, MLPCN library | 320,000 compounds, 0.34% hits | AID 2023, 2009 | 3 h; median GFP as percent of DMSO wells | GFP response vs DMSO, % at 10 µM;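 active = GFP response vs DMSO above a set limit, about the screen mean plus 3 SD, cut at about 150% in these data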
LAP4 cherry2 = LAP4-GFP expression modulators in yeast, confirmation, cell-based, second cherry pick, flow cytometry; S. cerevisiae LAP4-GFP strain, 3 h; 590 compounds, 20% hits; GFP response vs DMSO, % at 10 µM; AID 2621, 2010; shares compounds with LAP4-GFP MLPCN;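 active = GFP signal as percent of the solvent control above about 150%, meaning raised reporter expression, limit read from the data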;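 also: ratio of well median GFP fluorescence to plate DMSO mean so 100% = DMSO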
MEP2 cherry2 = modulators of MEP2-GFP levels in yeast, confirmation, S. cerevisiae, flow cytometry GFP, second cherry picks. shares compounds with LAP4-GFP MLPCN. S. cerevisiae MEP2-GFP strain, 3 h. GFP response vs DMSO, % at 10 µM. 590 compounds, 10% hits;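 active = GFP signal above 150% of the solvent control wells, that is a rise of more than half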;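 also: median channel GFP fluorescence of all gated yeast cells per well; ratio of median GFP to plate DMSO average so 100% = DMSO level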
RPL19A GFP CP2 = RPL19A-GFP modulators in TOR pathway yeast, confirmation, cell-based, S. cerevisiae, flow cytometry, second cherry pick; shares compounds with LAP4-GFP MLPCN; S. cerevisiae RPL19A-GFP strain, 3 h; hits give low values; 100% means same as DMSO wells; GFP response vs DMSO, % at 10 µM; 590 compounds, 3% hits; AID 2623, 2010;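 active = under 65% GFP response relative to DMSO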;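 also: median GFP channel fluorescence per well over the all cells gate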
CIT2-GFP pick2 = modulators of CIT2-GFP expression in yeast, confirmation, flow cytometry, second cherry pick, single plex | shares compounds with LAP4-GFP MLPCN | S. cerevisiae CIT2-GFP strain, 3 h; DMSO control wells read 100% | GFP response vs DMSO, % at 10 µM | 590 compounds, 8% hits;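 active = GFP response vs DMSO above about 150%, limit read from the data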;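 also: median green fluorescence per well over all gated yeast cells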
AGP1 GFP CP2 = AGP1-GFP expression modulators, hit retest, confirmation, cell-based, flow cytometry, S. cerevisiae, cherry pick set 2; shares compounds with LAP4-GFP MLPCN; S. cerevisiae AGP1-GFP strain, 3 h; percent response vs DMSO, % at 10 µM; 590 tested, under 10 active;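 active = over 150 percent of DMSO response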;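 also: median GFP channel fluorescence over all cells without mother daughter split; sample median GFP divided by mean DMSO control so 100% equals DMSO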
Yeast autofluor = compound autofluorescence in yeast s288c, dose response, artefact control for yeast TOR pathway GFP screen, s288c strain. shares compounds with LAP4-GFP MLPCN. S. cerevisiae s288c, 520 nm autofluorescence, flow cytometry, 3 h; hits give high values; zero means same as solvent-only cells. fluorescence change (kMESF span) at 33 µM. 610 tested, under 10 active. AID 2757, 2010;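 active = fluorescence span over the dose series, or activity score, above about 33, limit read from the data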
The depositor's hits bear a star; / = not tested or not shown; + = active, no number.

SMILES	RPL19A TOR yeast	AGP1 TOR yeast	CIT2 TOR yeast	MEP2 TOR yeast	LAP4-GFP MLPCN	LAP4 cherry2	MEP2 cherry2	RPL19A GFP CP2	CIT2-GFP pick2	AGP1 GFP CP2	others
Cc1ccc(C(=O)CCC(=O)OC(C)C(=O)NC2CCCCC2C)cc1 (stereo unspecified)	95	99	96	96	94	/	/	/	/	/
COc1ccc(/C=C/C(=O)NC(=S)Nc2ccc(S(=O)(=O)N=C(N)N)cc2)cc1OC	86	93	96	94	/	/	/	/	/	/
COc1cc(OC)cc(C(=O)Nc2cccc3cccnc23)c1	102	92	100	103	99	/	/	/	/	/
CCN1CCN(C(CNS(=O)(=O)c2ccc(F)cc2)c2cccnc2)CC1 (stereo unspecified)	99	104	154*	108	96	97	98	98	108	100
CCC(Cc1ccccc1)NC(=O)C1CC1 (stereo unspecified)	102	102	100	101	99	/	/	/	/	/
COc1cccc(N=Nc2ccc(O)c3ncccc23)c1	103	89	104	103	180*	/	/	/	/	/	Yeast autofluor=0.2
O=Cc1c(Sc2ccccn2)nc2ccccn2c1=O	101	95	100	107	96	/	/	/	/	/
CCCCC[C@H]1CN(CCCC)C(=O)[C@@H]1CC(=O)NCc1ccc(OC)cc1	91	74	66	89	106	/	/	/	/	/
Cn1c(SCC(=O)NCc2cccs2)nnc1-c1ccc(O)cc1	101	102	104	99	101	/	/	/	/	/
COc1ccc(/C=C2\C(=O)ON=C2c2ccccc2)cc1	90	72	88	74	168*	160*	115	78	104	86	Yeast autofluor=0.3
Cc1ccc2nc(NC(=O)c3ccco3)sc2c1	98	94	95	100	120	/	/	/	/	/
CC(=O)Oc1oc(-c2ccccc2)nc1C=Nc1ccccc1	104	89	97	94	140	/	/	/	/	/	Yeast autofluor=-0.1
O=C(c1ccc(Cl)cc1)N1CCN(c2cccc3[nH]ccc23)CC1	65	98	91	87	259*	/	/	/	/	/	Yeast autofluor=-0.2
CN(CC(=O)Nc1ccc(F)c(F)c1F)C(=O)C1COc2ccccc2O1 (stereo unspecified)	111	114	112	106	116	/	/	/	/	/
COc1ccc(N2CCN(C(=O)c3ccccc3)CC2)c([N+](=O)[O-])c1	70	65	61	89	189*	/	/	/	/	/	Yeast autofluor=-0.3
CC(=O)Nc1cccc(NC(=O)CSc2nc(C3CC3)nc3ccccc23)c1	107	102	106	102	93	/	/	/	/	/
Cc1ccc(NS(=O)(=O)c2cccc(C(=O)O)c2)cc1S(=O)(=O)N1CCOCC1	97	94	101	104	88	/	/	/	/	/
Cc1ccc(-c2nnc(SCC(=O)NC3CC3)n2N)cc1	88	87	93	84	103	/	/	/	/	/
CC1=NN(c2ccccc2)C(=O)/C1=C\c1c(C)[nH]n(-c2ccccc2)c1=O	96	97	98	99	92	103	103	100	103	99
COC(=O)/C(=C/c1c[nH]c2ccccc12)NC(C)=O	107	108	115	113	100	/	/	/	/	/
COc1ccc(/C=C/C(=O)NC(=S)NNC(=O)c2cccnc2)cc1	103	107	111	104	101	/	/	/	/	/
O=c1c2c([N+](=O)[O-])cc([N+](=O)[O-])cc2sn1Cc1ccccc1	99	101	99	100	107	/	/	/	/	/
COc1ccc(CNC(=O)c2ccc(N3CCC4(CC3)CC(c3ccc(Cl)cc3)=NO4)c(NC(=O)Cc3ccc(F)cc3)c2)cc1	112	103	89	101	95	/	/	/	/	/
O=C(/C=C/c1ccc(F)cc1)NC(=S)NNC(=O)c1cnccn1	83	75	87	122	261*	/	/	/	/	/	Yeast autofluor=1.4
Cc1ccc(-c2nn(C(C)(C)C)c3ncnc(NS(=O)(=O)c4ccc([N+](=O)[O-])cc4)c23)cc1	96	104	100	101	120	/	/	/	/	/
COc1cc(CC(=O)N(C)CC(=O)Nc2cc(C)ccc2C)cc(OC)c1OC	100	104	109	110	113	/	/	/	/	/
CC(=O)N1NC(=Nc2ccccc2)SC1(C)C	62	80	90	133	95	115	101	96	96	98

Compound activity as filed in PubChem.
